Data on 22 molecules can be found in PubChem BioAssay AID602142 (NMMLSC, 2011).

SMILES strings stand for the structures. This is one part of the list. Unmarked numbers belong to inactive results. How the calls were made is not given here.

Sequence of Lethal factor (Bacillus anthracis) (P15917 whole entry, looked up): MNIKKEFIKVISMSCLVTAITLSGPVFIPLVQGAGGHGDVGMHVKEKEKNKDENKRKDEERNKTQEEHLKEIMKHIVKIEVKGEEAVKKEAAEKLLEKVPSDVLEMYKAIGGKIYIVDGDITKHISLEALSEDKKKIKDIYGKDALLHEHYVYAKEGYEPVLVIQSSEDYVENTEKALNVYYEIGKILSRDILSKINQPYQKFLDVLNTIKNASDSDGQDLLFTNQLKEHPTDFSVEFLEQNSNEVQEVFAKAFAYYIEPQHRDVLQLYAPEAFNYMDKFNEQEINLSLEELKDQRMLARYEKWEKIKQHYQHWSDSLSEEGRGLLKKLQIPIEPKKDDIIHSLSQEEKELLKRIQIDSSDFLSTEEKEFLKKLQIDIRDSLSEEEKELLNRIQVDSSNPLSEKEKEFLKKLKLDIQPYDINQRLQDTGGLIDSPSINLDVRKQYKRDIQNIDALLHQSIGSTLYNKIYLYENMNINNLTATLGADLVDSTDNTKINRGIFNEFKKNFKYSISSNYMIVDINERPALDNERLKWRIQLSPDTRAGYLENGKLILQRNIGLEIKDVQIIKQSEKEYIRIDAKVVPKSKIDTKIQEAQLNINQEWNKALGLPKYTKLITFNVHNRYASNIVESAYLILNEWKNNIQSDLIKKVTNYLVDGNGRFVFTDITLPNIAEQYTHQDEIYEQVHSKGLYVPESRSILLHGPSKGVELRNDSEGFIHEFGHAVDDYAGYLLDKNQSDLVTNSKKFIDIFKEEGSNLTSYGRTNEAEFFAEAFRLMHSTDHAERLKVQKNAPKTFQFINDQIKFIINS

This assay concerns the target Lethal factor (Bacillus anthracis) (UniProt P15917). In words: Bacillus anthracis LF protease inhibitors, confirmation, biochemical, multiplex microsphere, cherry pick 1 (AID 602142). To be noted: multiplex microsphere protease cleavage assay, at 10 µM, stronger effect = higher value.
As to `OC(c1ccc(Cl)cc1)C(CN1CCOCC1)c1ccccc1` (configuration not stated), the inhibition was 3.2%. Next, `Cc1ccc2[nH]cc(CCNC(=O)C3CCCCC3)c2c1`: 3.7%.

With `COCCn1nnnc1C(c1cc2ccc(OC)cc2[nH]c1=O)N1CCc2ccccc2C1` (configuration not stated), the inhibition was -6.3%.

`CC1CCc2c(sc3nc4n(c(=O)c23)CCS4)C1` (configuration not stated): the inhibition is 3.6%. As to `Brc1ccc2ncnc(NCc3cccnc3)c2c1`, the inhibition is -1.9%.

Consider `O=S(=O)(NC1CCCCC1N1CCC(O)CC1)c1ccc(Cl)cc1` (configuration not stated), for which the inhibition was -1.6%.

As for `CC(=O)c1cccc(NC(=O)N2CCCC2C(=O)NCCc2ccccc2)c1` (configuration not stated), the inhibition was 4.9%. For `CC(C)Cc1nnc(NC(=O)CCC(=O)Nc2ccc3cn[nH]c3c2)s1`, the inhibition was -2.6%.

Consider `Cc1ccc(C(=O)COc2cccc(NC(=O)c3ccco3)c2)cc1`, for which the inhibition is -1.8%. Next, `COc1ccccc1-n1c(-c2cc(-c3ccco3)[nH]n2)n[nH]c1=S`: 2.2%. `CCOc1nnc(C)c2c(C)n(-c3cccc(Cl)c3)nc12`: the inhibition was 3.5%. As for `Clc1ccc(-c2ncc3ccccn23)c(Cl)c1`, the figure is 2.1%; as for `CC1CCN(C(=O)c2ccc(S(=O)(=O)Cc3cc(F)ccc3F)c([N+](=O)[O-])c2)CC1`, 1.6%; as for `CCOc1ccc(NC(=O)CC(Cc2ccc(Cl)cc2)C(=O)O)cc1` (configuration not stated), 2.3%.

Take `COC(=O)CN(c1nc(C)c(Cl)c(OC)n1)S(=O)(=O)c1ccc(C)cc1`: the inhibition is 2.2%. Next, `CCN1CCN(C(C(=O)NC2CCCC2)c2cc3c(cc2[N+](=O)[O-])OCO3)CC1` (configuration not stated): 1.5%. As to `CCOCC(=O)NCc1ccc2c(c1)cc(C)n2C`, the inhibition was -1%. As for `CC(=O)Nc1ccc(Oc2ccc3c(c2)C(=O)NC3=O)cc1`, the figure is 0.6%; as for `COc1ccc(C(=O)Nc2nc(-c3ccc(OC)cc3)c(-c3ccc([N+](=O)[O-])cc3)s2)cc1`, 15.9%; as for `COc1ccc(NS(=O)(=O)c2cc(C(=O)Nc3ccccc3C(=O)O)ccc2C)cc1`, -2.7%. Next, `Cc1cc(S(=O)(=O)NC2CCCC2)ccc1-n1cnnn1`: -3.6%. As for `COCc1cc(=O)[nH]c(SC)n1`, the figure is -4.9%.
